The text below walks through data of PubChem BioAssay (Tox21).

The nature of test [1]: Nuclear factor erythroid 2-related factor 2/antioxidant responsive element (Nrf2/ARE) small molecule agonists: qHTS cell viability counter screen in human keratinocytes (AID 1919968; active = well fitted curve in the direction sought with a large enough effect in the repeat runs; an effect the other way counts as inactive or inconclusive; also: nearly all actives have a fitted effect of over 55% in size). The gist of the method:
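KeratinoSens cells (HaCaT keratinocytes stably carrying an ARE-luciferase reporter) were seeded at 1,500 cells/well and rested 5 h at 37 C/5% CO2. They were then exposed to compounds in DMSO for 23 h. Viability was read by CellTiter-Fluor fluorescence after 1 h.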
On the technique in general: Quantitative high-throughput screening tests each substance at several concentrations.

The nature of test [2]: Nuclear factor erythroid 2-related factor 2/antioxidant responsive element (Nrf2/ARE) small molecule agonists: luciferase reporter gene qHTS assay in human keratinocytes (AID 1919969; also: nearly all actives have a fitted effect of over 35% in size). (In general: In a reporter assay the amount or activity of a reporter protein is the signal.)
Test [3] deals with Gonadotropin-releasing hormone receptor (Homo sapiens) (UniProt P30968). The test is described as follows: Human gonadotropin-releasing hormone receptor (GnRHR) small molecule agonists, calcium flux assay in GnRHR-HEK293 cells (AID 1920063). Also: nearly all actives have a fitted effect of over 35% in size. Also: potency is read from the fitted curve at half-maximal effect. In a few lines: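 HEK293 cells stably expressing human GnRHR were plated 18 h at 37 °C, loaded with calcium dye 1 h at 37 °C, then given compound in agonist mode; fluorescence (Ex/Em 480/540) read kinetically for 3 min at 1 s intervals.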
Chain of Gonadotropin-releasing hormone receptor (Homo sapiens) (P30968 whole entry, looked up): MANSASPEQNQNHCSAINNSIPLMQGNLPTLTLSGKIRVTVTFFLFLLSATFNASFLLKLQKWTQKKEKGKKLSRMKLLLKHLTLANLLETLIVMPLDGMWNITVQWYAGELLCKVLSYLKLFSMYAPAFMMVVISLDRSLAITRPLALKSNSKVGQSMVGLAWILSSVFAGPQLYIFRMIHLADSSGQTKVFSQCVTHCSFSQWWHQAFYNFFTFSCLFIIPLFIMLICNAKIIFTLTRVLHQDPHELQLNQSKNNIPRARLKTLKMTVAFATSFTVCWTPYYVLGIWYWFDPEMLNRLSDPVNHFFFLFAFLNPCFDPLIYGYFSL
A general note: A change in cytosolic calcium serves as a functional read-out for many receptors and channels.

Test [4] addresses KiSS-1 receptor (Homo sapiens) (UniProt Q969F8). The test is described as follows: Human kisspeptin (KISS1R) small molecule agonists, calcium flux assay in KISS1R-HEK293 cells (AID 1920064; active = well fitted curve in the direction sought with a large enough effect in the repeat runs; an effect the other way counts as inactive or inconclusive). In a few lines:
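HEK293 cells stably expressing human KISS1R were plated 18 h at 37 °C, loaded with calcium dye for 1 h at 37 °C, then given compound by pin tool. Fluorescence (Ex/Em 480/540) was read kinetically for 3 min.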

A short description of test [5]: G protein-coupled receptor (GPCR) small molecule agonists, calcium flux assay: HEK293 wild type cell line counter screen (AID 1920065). The gist of the method:
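Cells were plated and cultured 18 h at 37 C/5% CO2, then loaded with calcium dye for 1 h at 37 C. Compounds in DMSO were pin-transferred in agonist mode, and fluorescence (Ex/Em 480/540) was read kinetically for 3 min at 1 s intervals.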

The nature of test [6]: p53 small molecule agonists, cell-based qHTS assay with rat liver microsomes (AID 1963578). The gist of the method:
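Agonist mode in p53RE-bla reporter cells, with compounds co-incubated 16 h at 37 C alongside 0.5 mg/mL rat liver microsomes and 0.5 mg/mL NADPH (final), followed by a 2 h LiveBLAzer detection step.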

Test [7] is described as follows: p53 small molecule agonists, cell-based qHTS assay with human liver microsomes: qHTS cell viability counter screen (AID 1963579). Also: nearly all actives have a fitted effect of over 45% in size. In a few lines:
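Metabolically activated exposure: compounds, human liver microsomes and NADPH (0.5 mg/mL final apiece) were added to p53RE-bla cells seeded 5 h earlier, left 16 h at 37 C, and then assessed for viability by CellTiter-Glo luminescence.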

A short description of test [8]: p53 small molecule agonists, cell-based qHTS assay with rat liver microsomes: qHTS cell viability counter screen (AID 1963580). Also: nearly all actives have a fitted effect of over 45% in size. In a few lines:
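HCT-116 p53RE-bla, 4,000 cells/well, 5 h pre-incubation; cpd + rat liver microsomes 0.5 mg/mL + NADPH 0.5 mg/mL (final); 16 h, 37 C; CellTiter-Glo, 30 min RT; luminescence.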

Test [9] is described as follows: p53 small molecule agonists, cell-based qHTS assay: qHTS cell viability counter screen (AID 1963581). Also: nearly all actives have a fitted effect of over 45% in size. In a few lines:
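p53RE-bla HCT-116 cells were exposed to compounds for 16 h at 37 C; after the beta-lactamase FRET read in the same wells, CellTiter-Glo was added and luminescence (intracellular ATP) read after 30 min at room temperature.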

Test [10] in a line: p53 small molecule agonists, cell-based qHTS assay (AID 1963582; active = well fitted activation curve with a large enough effect in the signal ratio in the repeat runs, not every such curve was filed as active; the % refers to the signal ratio). The gist of the method: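 p53RE-bla beta-lactamase reporter cells rested 5 h at 37 C/5% CO2, then received compounds in DMSO by pin transfer and were incubated 16 h at 37 C. LiveBLAzer B/G FRET substrate was loaded for 2 h at room temperature before fluorescence reading.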
The target of test [11] is 5-hydroxytryptamine receptor 2A (Homo sapiens) (UniProt P28223). Kind of test: 5-hydroxytryptamine receptor 2A (HTR2A) small molecule agonists, cell-based qHTS assay (AID 1963587). Also: nearly all actives have a fitted effect of over 30% in size. In a few lines: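 Kinetic calcium-flux fluorescence (2 min, 1 sec intervals) after compound addition in agonist mode. HTR2A-CHO cells were cultured 18 h, then dye-loaded 1 h at 37 C.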
Chain of 5-hydroxytryptamine receptor 2A (Homo sapiens) (P28223 whole entry, looked up): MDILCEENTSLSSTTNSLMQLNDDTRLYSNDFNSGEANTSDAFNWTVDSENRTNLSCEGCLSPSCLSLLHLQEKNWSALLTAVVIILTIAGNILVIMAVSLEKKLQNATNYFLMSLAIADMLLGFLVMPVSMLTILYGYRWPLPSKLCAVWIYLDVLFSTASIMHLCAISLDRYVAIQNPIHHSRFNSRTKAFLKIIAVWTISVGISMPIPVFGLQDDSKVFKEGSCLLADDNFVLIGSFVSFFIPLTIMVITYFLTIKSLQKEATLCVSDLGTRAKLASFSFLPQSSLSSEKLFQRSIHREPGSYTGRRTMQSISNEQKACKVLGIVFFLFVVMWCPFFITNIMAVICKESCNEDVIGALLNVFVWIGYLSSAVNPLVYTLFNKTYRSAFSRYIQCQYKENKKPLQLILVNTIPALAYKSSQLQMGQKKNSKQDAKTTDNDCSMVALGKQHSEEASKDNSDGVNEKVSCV
For test [12], the target named is Muscarinic acetylcholine receptor M1 (Homo sapiens) (UniProt P11229). Kind of test: Cholinergic receptor muscarinic 1 (CHRM1) small molecule antagonists, cell-based qHTS assay (AID 1963588). Also: nearly all actives have a fitted effect of over 40% in size. Also: potency is read from the fitted curve at half-maximal effect. The gist of the method: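 CHRM1-CHO calcium-flux assay, antagonist mode. Cells were seeded 18 h, dye-loaded 1 h at 37 C and given compound for 5 min at RT, then acetylcholine was added at 50nM. FDSS fluorescence was read 3 min; 15 concentrations, three runs.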
Chain of Muscarinic acetylcholine receptor M1 (Homo sapiens) (P11229 whole entry, looked up): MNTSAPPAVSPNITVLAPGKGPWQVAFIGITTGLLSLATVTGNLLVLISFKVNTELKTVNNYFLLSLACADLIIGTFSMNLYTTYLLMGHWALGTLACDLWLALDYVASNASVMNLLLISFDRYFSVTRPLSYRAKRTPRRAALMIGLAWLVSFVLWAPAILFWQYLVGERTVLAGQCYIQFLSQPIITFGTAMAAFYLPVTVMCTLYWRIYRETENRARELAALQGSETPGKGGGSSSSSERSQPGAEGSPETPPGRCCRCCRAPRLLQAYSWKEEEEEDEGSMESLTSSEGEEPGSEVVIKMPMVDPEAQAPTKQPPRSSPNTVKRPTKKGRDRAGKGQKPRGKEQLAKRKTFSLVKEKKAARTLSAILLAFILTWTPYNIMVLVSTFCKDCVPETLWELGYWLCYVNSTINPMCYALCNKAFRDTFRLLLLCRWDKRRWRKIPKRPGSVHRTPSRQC

For test [13] the target is unchanged. The test is described as follows: Cholinergic receptor muscarinic 1 (CHRM1) small molecule agonists, cell-based qHTS assay (AID 1963589). Also: nearly all actives have a fitted effect of over 35% in size. The gist of the method:
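CHO cells stably expressing human CHRM1, seeded 18 h at 37 C/5% CO2, dye-loaded 1 h at 37 C, then given compound in agonist mode; intracellular calcium fluorescence read kinetically at 1 s intervals. Fifteen concentrations, three independent runs.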

The nature of test [14]: cAMP Responsive Elements (CRE) small molecule agonists, cell-based qHTS assay (AID 1963590). In a few lines: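 CRE-bla HEK 293T cells in DMEM with 10% dialyzed FBS, NEAA, pyruvate and 25 mM HEPES were plated 18 h at 37 C/5% CO2, then exposed to compounds in DMSO for 3 h before LiveBLAzer B/G FRET substrate addition.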
Test [15] addresses Beta-2 adrenergic receptor (Homo sapiens) (UniProt P07550). The test is described as follows: Adrenergic beta2 receptor (ADRB2) small molecule antagonists, cell-based qHTS assay (AID 1963592). Also: series mostly up to about 92 µM; nearly all actives have a fitted effect of over 50% in size. The gist of the method:
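Cells (CHO, stable ADRB2 overexpression) incubated 18-20hr at 37C; compounds added from DMSO; agonist mix (1nM isoproterenol, 100uM IBMX, 25uM Ro-20-1724) added; 0.5hr RT; d2-cAMP and anti-cAMP-cryptate added; 1hr RT; 665/615 nm read.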

For test [16] the target is unchanged. The test is described as follows: Adrenergic beta2 receptor (ADRB2) small molecule agonists, cell-based qHTS assay (AID 1963593).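 Also: CHO cells stably overexpressing human ADRB2.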 The gist of the method:
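CHO cells stably over-expressing ADRB2 were plated overnight at 37C, then dosed with compounds plus a stimulation mix containing 100uM IBMX and 25uM Ro-20-1724 for 0.5hr at room temperature. cAMP was measured by HTRF competition, 1hr.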

The target of test [17] is D(2) dopamine receptor (Homo sapiens) (UniProt P14416). Kind of test: Dopamine D2 receptor (DRD2) small molecule agonists, cell-based qHTS assay (AID 1963594). Also: nearly all actives have a fitted effect of over 35% in size. In a few lines: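 cAMP accumulation in DRD2-HEK293 cells measured by HTRF after 1 h detection; compounds added 10 min before NKH477 (200nM […]) forskolin-analogue stimulation, 30 min at room temperature, with Ro20-1724 present at 0.1 mM final.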
Chain of D(2) dopamine receptor (Homo sapiens) (P14416 whole entry, looked up): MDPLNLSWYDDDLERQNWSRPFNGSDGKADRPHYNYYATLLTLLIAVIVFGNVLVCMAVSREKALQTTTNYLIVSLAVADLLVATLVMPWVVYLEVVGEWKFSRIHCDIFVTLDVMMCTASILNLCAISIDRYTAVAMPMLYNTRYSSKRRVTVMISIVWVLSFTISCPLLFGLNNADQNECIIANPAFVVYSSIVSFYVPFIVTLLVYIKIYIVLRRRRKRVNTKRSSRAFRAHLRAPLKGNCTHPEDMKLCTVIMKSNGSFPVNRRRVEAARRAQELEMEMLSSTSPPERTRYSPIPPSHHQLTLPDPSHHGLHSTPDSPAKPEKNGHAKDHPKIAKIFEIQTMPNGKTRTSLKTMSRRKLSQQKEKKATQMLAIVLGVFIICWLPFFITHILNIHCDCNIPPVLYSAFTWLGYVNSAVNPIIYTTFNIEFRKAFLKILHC

Test [18] has the same target. Kind of test: Dopamine D2 receptor (DRD2) small molecule antagonists, cell-based qHTS assay (AID 1963595; active = well fitted inhibition curve with a large enough effect in the signal ratio in the repeat runs, with a control signal flat; the % refers to the signal ratio). In a few lines: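 Antagonism was scored as restored cAMP in HEK293-DRD2 cells. These cells were stimulated with 200 nM NKH477 and 12 nM quinpirole for 30 min at room temperature, in the presence of 0.1 mM Ro20-1724.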
Test [19] is described as follows: cAMP Responsive Elements (CRE) small molecule antagonists, cell-based qHTS assay (AID 1963591; active = well fitted inhibition curve with a large enough effect in the signal ratio in the repeat runs, not every such curve was filed as active; the % refers to the signal ratio). The gist of the method:
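CRE-bla HEK293T cells were plated 18 h at 37 °C/5% CO2, pinned with compound in DMSO, then stimulated with NKH477 at 0.25 uM final for 3 h. LiveBLAzer B/G FRET substrate was added and plates incubated 2 h at room temperature.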

The target in test [20] is 5-hydroxytryptamine receptor 2A (Homo sapiens) (UniProt P28223). Kind of test: 5-hydroxytryptamine receptor 2A (HTR2A) small molecule antagonists, cell-based qHTS assay (AID 1963586). Also: nearly all actives have a fitted effect of over 45% in size. In a few lines: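 Antagonist-mode intracellular calcium assay: DOI (4 nM) added after 5 min compound pre-incubation at room temperature to dye-loaded HTR2A-CHO cells. Fluorescence followed for 3 min, sampled every second.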

Values without a mark were called inactive. Records with an inconclusive call do not appear. The source made the active and inactive calls. Unless noted, calls follow the shape of the full dose curve.

Chain of KiSS-1 receptor (Homo sapiens) (Q969F8 whole entry, looked up): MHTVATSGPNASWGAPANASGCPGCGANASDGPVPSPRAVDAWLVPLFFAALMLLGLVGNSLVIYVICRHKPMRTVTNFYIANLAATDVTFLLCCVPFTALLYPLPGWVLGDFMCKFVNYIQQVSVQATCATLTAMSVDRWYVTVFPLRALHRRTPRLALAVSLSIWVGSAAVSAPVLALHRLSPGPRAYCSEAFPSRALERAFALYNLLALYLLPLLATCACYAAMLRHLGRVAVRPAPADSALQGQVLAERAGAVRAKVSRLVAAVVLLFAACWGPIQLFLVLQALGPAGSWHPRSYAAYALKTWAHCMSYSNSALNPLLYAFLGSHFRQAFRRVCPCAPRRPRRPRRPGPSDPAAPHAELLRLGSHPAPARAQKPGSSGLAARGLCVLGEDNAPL
Chain of Beta-2 adrenergic receptor (Homo sapiens) (P07550 whole entry, looked up): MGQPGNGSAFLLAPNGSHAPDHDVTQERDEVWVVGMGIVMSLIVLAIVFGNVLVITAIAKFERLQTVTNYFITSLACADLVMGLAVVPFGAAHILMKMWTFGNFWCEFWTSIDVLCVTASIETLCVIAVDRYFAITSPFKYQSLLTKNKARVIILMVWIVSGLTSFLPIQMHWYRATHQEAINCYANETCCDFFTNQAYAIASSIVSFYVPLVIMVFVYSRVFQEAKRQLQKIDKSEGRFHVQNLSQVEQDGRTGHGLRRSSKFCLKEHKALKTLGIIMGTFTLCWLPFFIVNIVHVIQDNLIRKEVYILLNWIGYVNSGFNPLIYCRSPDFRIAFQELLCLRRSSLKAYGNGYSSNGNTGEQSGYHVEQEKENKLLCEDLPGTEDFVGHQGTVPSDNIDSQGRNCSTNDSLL

As for `CCOC(=O)Nc1ccc2c(c1)N(C(=O)CCN1CCOCC1)c1ccccc1S2`, the Potency result in test [1], in test [2], in [3], in test [4], in [5] and in test [6] was “inactive” each time. For the same compound, the Potency result in [7], in test [8], in test [9], in test [10], in test [11] and in test [13] was “inactive” in each case. In addition, the Potency result in test [14], in [15], in test [16], in [17] and in [18] was “inactive” throughout. In addition, the Potency in [12] was 0.918 µM (active).

Regarding `Cc1cc2cc3c(C)cc(=O)oc3c(C)c2o1`, the Potency result in test [1], in test [2], in test [3], in [4], in [5] and in test [6] was “inactive” throughout. Further, the Potency result in test [7], in test [8], in test [9], in test [10], in [14] and in test [19] was “inactive” throughout. The Potency entry in [15], in test [17] and in test [18] was “inactive” throughout.

As to `CN(C)C(=O)Oc1cccc([N+](C)(C)C)c1`, the Potency entry in [1], in [2], in [3], in test [4], in test [5] and in test [6] was “inactive” in each case. The Potency result in test [7], in test [8], in test [9], in test [10], in test [19] and in test [15] was “inactive” each time. In [17], the Potency result is “inactive”.

As to `O=C=Nc1ccc(Cl)c(Cl)c1`, the Potency entry in [1], in test [2], in test [3], in [4], in [5] and in [6] was “inactive” throughout. For the same compound, the Potency entry in test [7], in [8], in [9], in test [10], in test [20] and in test [11] was “inactive” each time. Further, the Potency entry in [12], in test [13], in test [14], in [19], in test [15] and in test [17] was “inactive” in each case. Further, in test [18], the Potency entry is “inactive”.

Consider `C=CC(=O)[O-].C=CC(=O)[O-].[Zn+2]`, for which the Potency entry in [1], in test [2], in test [3], in test [4], in test [5] and in test [6] was “inactive” each time. Moreover, the Potency entry in [7], in test [8], in test [9], in test [10], in test [11] and in test [12] was “inactive” throughout. In addition, the Potency result in test [13], in test [14], in test [19], in test [15] and in [16] was “inactive” in each case.

With `CCCOC(=O)CCCCC(=O)OCCC`, the Potency result in test [1], in test [2], in [3], in [4], in test [5] and in test [6] was “inactive” throughout. In addition, the Potency result in [7], in test [8], in test [9], in [10], in [20] and in test [11] was “inactive” throughout. For the same compound, the Potency result in test [12], in test [13], in test [14], in test [19], in test [15] and in test [18] was “inactive” in each case.

Regarding `C[N+](C)(C)CCOC(N)=O`, the Potency entry in test [1], in test [2], in test [4], in test [5], in [6] and in test [7] was “inactive” each time. Further, the Potency result in test [8], in [9], in test [10], in test [14], in test [19] and in test [16] was “inactive” throughout. In addition, the Potency result in [17] and in [18] was “inactive” in each case. In addition, the Potency in test [3] was 2.39 µM (active).

On to `CCCCC/C=C\C/C=C\CCCCCCCC(=O)NC(C)c1ccccc1` (configuration not stated), for which the Potency entry in test [1], in [2], in test [3], in test [4], in test [5] and in [6] was “inactive” each time. The Potency entry in test [7], in test [8], in [9], in test [20], in test [11] and in test [12] was “inactive” throughout. The Potency entry in test [13], in test [15], in test [16], in test [17] and in [18] was “inactive” each time.
